Only some compounds are listed: those with a hit (about 0.42% of all), similar ones and a draw of the others.
Tb PGK inh = T. brucei PGK inhibition; P07378; PGK/GAPDH coupled, Kinase-Glo luminescence, 60 min; Potency, µM (top dose mostly 57.5 µM), usual class: inhibitors; hit rate 0.043% among 380,000; further: nearly all actives have a fitted effect of over 60% in size
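Luminescent ATP detection (Kinase-Glo Plus) follows a 60-minute room-temperature incubation, with wells lacking PGK as controls. Buffer: 100 mM TEA (pH 7.6), 5 mM MgCl2, 0.01% Tween-20. Coupling enzyme GAPDH (100 nM final) supplies unstable 1,3-BPG in-well.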
B2AR arrestin = beta2AR (human) beta-arrestin recruitment activity. hit rate 0.02% among 330,000. P07550. Potency, µM (highest dose often 46.1 µM), hits mostly activators. beta-arrestin recruitment to beta2AR, cell-based reporter; further: nearly all actives have a fitted effect of over 65% in size
GLS inhibitor = glutaminase GLS (human) inhibition | O94925 | GLS enzymatic activity, qHTS titration | AID 624170 | hit rate 0.21% among 410,000 | Potency, µM (top dose mostly 45.5 µM), usual class: inhibitors
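Glutamate formation by hKGA was monitored fluorometrically using coupled glutamate oxidase, HRP and Amplex Red. Substrate was added as 1 mM L-glutamine solution; incubation was 30 min at RT after an initial read.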
Tb PFK inh-1 = blocks T. brucei phosphofructokinase; O15648; T. brucei PFK, ADP-Glo luminescence; Potency, µM (series often up to 57.5 µM), hits mostly inhibitors; hit rate 0.17% among 330,000; further: nearly all actives have a fitted effect of over 60% in size
Target sequence (O15648 whole entry, looked up): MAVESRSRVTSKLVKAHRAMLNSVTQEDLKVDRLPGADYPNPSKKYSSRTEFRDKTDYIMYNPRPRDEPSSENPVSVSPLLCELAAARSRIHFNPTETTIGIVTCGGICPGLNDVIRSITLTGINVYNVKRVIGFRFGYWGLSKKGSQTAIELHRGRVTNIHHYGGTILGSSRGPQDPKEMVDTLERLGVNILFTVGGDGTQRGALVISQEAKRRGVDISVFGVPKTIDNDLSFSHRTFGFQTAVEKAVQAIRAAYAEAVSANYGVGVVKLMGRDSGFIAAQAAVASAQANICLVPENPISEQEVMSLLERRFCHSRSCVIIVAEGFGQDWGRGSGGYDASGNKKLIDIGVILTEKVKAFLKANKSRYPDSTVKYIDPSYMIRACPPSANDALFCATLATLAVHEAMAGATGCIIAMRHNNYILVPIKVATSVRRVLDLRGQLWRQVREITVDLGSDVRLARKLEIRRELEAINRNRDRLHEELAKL
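ADP-Glo luminescence quantified ADP after 45 min at room temperature, with 1.25 nM T. brucei PFK, 0.1 mM ATP and 0.5 mM fructose-6-phosphate in pH 8.0 TEA buffer. qHTS titrations up to 57 µM; curves classified by quality.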
BCR signal inh = blocks chronic active B-cell receptor signaling; ABC-DLBCL IkBa-CBG/CBR reporter, luminescence ratio, 4 h; Potency, µM (titrated, usually from 46.1 µM), hits mostly inhibitors; hit rate 0.05% among 340,000; AID 493014; active means well fitted inhibition curve with a large enough effect in the signal ratio, with a control signal flat, not every such curve was filed as active; inconclusive means small, poorly fitted or top-dose-only effect, or effect the other way, or a change in a side signal; the % refers to the signal ratio
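TMD8 ABC-DLBCL cells carrying doxycycline-inducible green luciferase fused to IkappaBalpha plus unfused red luciferase were exposed to compounds (up to 46 uM) for 4 hrs at 37C. Activity came from the overlap-corrected green/red luminescence ratio.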
Pin1 inhibitor = human Pin1 inhibition; Pin1 FP peptide displacement, HiFluor488, 10 min; Potency, µM (series often up to 115 µM), most hits filed as inhibitors; Q13526; hit rate 0.009% among 390,000; active means well fitted inhibition curve with a large enough effect in the polarisation, with a control signal flat, not every such curve was filed as active; inconclusive means small, poorly fitted or top-dose-only effect, or effect the other way, or a change in a side signal; inactive means no such curve, though single readings can be large or run the other way; the % refers to the polarisation
Tb PFK KinaseGlo = orthogonal confirmation of T. brucei phosphofructokinase inhibitors; shares compounds with Tb PFK inh-1; Tb PFK enzyme, ATP depletion, Kinase-Glo Plus luminescence; Potency, µM (series often up to 57.5 µM); hit rate 47% among 1,100; AID 504636; calls by dose curve; further: nearly all actives have a fitted effect of over 60% in size
Tb PFK inh-2 = validation of T. brucei phosphofructokinase inhibitors. shares compounds with Tb PFK inh-1. purified T. brucei PFK, ADP-Glo luminescence, 45 min. Potency, µM (series often up to 57.5 µM), actives largely listed as inhibitors. hit rate 41% among 1,100; further: nearly all actives have a fitted effect of over 60% in size
Hits are given with their value. Unless noted, the call rests on the fitted dose curve; in most records, active means well fitted curve in the direction sought with a large enough effect; inconclusive means small, poorly fitted or top-dose-only effect, or another doubt; inactive means no such curve, though single readings can be large; an effect the other way counts as inactive or inconclusive.

Cn1cccc1/C=C1/SC(=S)N(CC(=O)O)C1=O was read as Tb PGK inh inactive, B2AR arrestin inactive, GLS inhibitor inactive, Tb PFK inh-1 inconclusive, BCR signal inh inactive, Pin1 inhibitor inconclusive, Tb PFK KinaseGlo inactive and Tb PFK inh-2 inconclusive.
O=C(COc1ccc(Cl)cc1Cl)Nc1cccnc1 was read as Tb PGK inh inactive, B2AR arrestin inactive, GLS inhibitor inactive, Tb PFK inh-1 inconclusive, BCR signal inh inconclusive, Pin1 inhibitor inactive, Tb PFK KinaseGlo inconclusive and Tb PFK inh-2 inconclusive.
O=C(O[C@@H]1OC2COC(=O)c3cc(O)c(O)c(O)c3-c3c(cc(O)c(O)c3O)C(=O)O[C@@H]([C@H]1O)[C@@H]2O)c1cc(O)c(O)c(O)c1 was read as Tb PGK inh inactive, B2AR arrestin inactive, GLS inhibitor inactive, Tb PFK inh-1 2.1µM, BCR signal inh inactive, Pin1 inhibitor inconclusive, Tb PFK KinaseGlo 0.067µM and Tb PFK inh-2 0.085µM.
`NS(=O)(=O)c1ccc(NC(=S)N2CCN(c3cccc(Cl)c3)CC2)cc1` gave Tb PGK inh inactive, B2AR arrestin inactive, GLS inhibitor inactive, Tb PFK inh-1 inconclusive, BCR signal inh inactive, Pin1 inhibitor inactive, Tb PFK KinaseGlo 10.7µM and Tb PFK inh-2 15.1µM.
For COc1ccc(C(=O)NCCn2cc(SCc3ccc(C(F)(F)F)cc3)c3ccccc32)cc1OC the results were Tb PGK inh inactive, GLS inhibitor inactive and Pin1 inhibitor inconclusive.
`CCOC(=O)Cn1c(=O)oc2cc(S(=O)(=O)N3CCN(C(=O)c4ccco4)CC3)ccc21` gave Tb PGK inh inactive, B2AR arrestin inactive, GLS inhibitor inactive, Tb PFK inh-1 inactive, BCR signal inh inconclusive and Pin1 inhibitor inactive.
For O=C(Nc1cccc(Cl)c1)c1cnc[nH]1 the results were Tb PGK inh inactive, B2AR arrestin inactive, GLS inhibitor inactive, Tb PFK inh-1 inactive, BCR signal inh inconclusive and Pin1 inhibitor inactive.
`Cc1ccc(-c2cn3c(=S)[nH]nc3s2)cc1` gave Tb PGK inh inactive, B2AR arrestin inactive, GLS inhibitor inactive, Tb PFK inh-1 inconclusive, BCR signal inh inactive, Pin1 inhibitor inactive, Tb PFK KinaseGlo 0.67µM and Tb PFK inh-2 inconclusive.
O=C(O)c1ccc(Cl)c(S(=O)(=O)Nc2ccc3cn[nH]c3c2)c1 was read as Tb PGK inh inactive, B2AR arrestin inactive, GLS inhibitor inactive, Tb PFK inh-1 inconclusive, BCR signal inh inactive, Pin1 inhibitor inactive, Tb PFK KinaseGlo inactive and Tb PFK inh-2 inactive.
Cc1sc2c(c1C)C(=O)NC(c1ccccc1F)N2 (configuration not stated) was read as Tb PGK inh inactive, B2AR arrestin inactive, GLS inhibitor inactive, Tb PFK inh-1 inactive, BCR signal inh inconclusive and Pin1 inhibitor inconclusive.
Screening COc1ccc(NC(=O)Cc2ccc(Cl)c(Cl)c2)cn1 returned Tb PGK inh inactive, B2AR arrestin inactive, GLS inhibitor inactive, Tb PFK inh-1 12µM, BCR signal inh inconclusive, Pin1 inhibitor inactive, Tb PFK KinaseGlo 6µM and Tb PFK inh-2 13µM.
Cc1onc(-c2ccccc2Cl)c1C(=O)NCc1ccc2c(c1)cc(C)n2C was read as Tb PGK inh inactive, B2AR arrestin inactive, GLS inhibitor inactive, Tb PFK inh-1 inactive, BCR signal inh inactive and Pin1 inhibitor inconclusive.
Screening COc1cccc(C(=O)NNC(=O)Cc2ccc([N+](=O)[O-])cc2)c1 returned Tb PGK inh inactive, B2AR arrestin inactive, GLS inhibitor inactive, Tb PFK inh-1 inconclusive, BCR signal inh inconclusive, Pin1 inhibitor inactive, Tb PFK KinaseGlo inconclusive and Tb PFK inh-2 inconclusive.
Screening Cc1ccc(C)c(CN2C(=O)c3ccccc3S(=O)(=O)c3ccc(C(=O)N4CCCCCC4)cc32)c1 returned GLS inhibitor inactive and Pin1 inhibitor inactive.
Screening C[C@@H](Cc1ccc(O)cc1)NC[C@@H](O)c1cc(O)cc(O)c1 returned GLS inhibitor inactive.
`C/C(=N\NC(=O)c1cc(O)cc(O)c1)c1ccc(NC(=O)Cc2ccccc2)cc1` gave Tb PGK inh 7.9µM, B2AR arrestin inactive, GLS inhibitor inactive, Tb PFK inh-1 inconclusive, BCR signal inh inconclusive, Tb PFK KinaseGlo inconclusive and Tb PFK inh-2 inconclusive.
Cc1ccc(/C=C2\C(=O)NC(=S)N(c3cccc(F)c3)C2=O)o1 was read as Tb PGK inh inactive, B2AR arrestin inactive, GLS inhibitor inconclusive, Tb PFK inh-1 inactive, BCR signal inh inactive and Pin1 inhibitor inconclusive.

From PubChem BioAssay
